Source: PubChem
Hits are enriched below; roughly 1.2% of the tested compounds scored in any of these assays.
RXFP1 antag: antagonists of human relaxin receptor RXFP1; Q9HBX9; HEK293-RXFP1, relaxin-stimulated cAMP HTRF, 30 min; active compounds read low; activity change, negative = inhibition, % at 57.5 µM; 350,000 tested, 0.59% active; AID 1259400;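 active = activity change of -60% or lower, but not beyond a set lower limit; inconclusive = change between -60% and -40%, or beyond the set limit; inactive = change above -40%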; also: % is scaled to controls: 0 for no effect and ±100 for the full control effect
Target sequence (Q9HBX9 whole entry, looked up): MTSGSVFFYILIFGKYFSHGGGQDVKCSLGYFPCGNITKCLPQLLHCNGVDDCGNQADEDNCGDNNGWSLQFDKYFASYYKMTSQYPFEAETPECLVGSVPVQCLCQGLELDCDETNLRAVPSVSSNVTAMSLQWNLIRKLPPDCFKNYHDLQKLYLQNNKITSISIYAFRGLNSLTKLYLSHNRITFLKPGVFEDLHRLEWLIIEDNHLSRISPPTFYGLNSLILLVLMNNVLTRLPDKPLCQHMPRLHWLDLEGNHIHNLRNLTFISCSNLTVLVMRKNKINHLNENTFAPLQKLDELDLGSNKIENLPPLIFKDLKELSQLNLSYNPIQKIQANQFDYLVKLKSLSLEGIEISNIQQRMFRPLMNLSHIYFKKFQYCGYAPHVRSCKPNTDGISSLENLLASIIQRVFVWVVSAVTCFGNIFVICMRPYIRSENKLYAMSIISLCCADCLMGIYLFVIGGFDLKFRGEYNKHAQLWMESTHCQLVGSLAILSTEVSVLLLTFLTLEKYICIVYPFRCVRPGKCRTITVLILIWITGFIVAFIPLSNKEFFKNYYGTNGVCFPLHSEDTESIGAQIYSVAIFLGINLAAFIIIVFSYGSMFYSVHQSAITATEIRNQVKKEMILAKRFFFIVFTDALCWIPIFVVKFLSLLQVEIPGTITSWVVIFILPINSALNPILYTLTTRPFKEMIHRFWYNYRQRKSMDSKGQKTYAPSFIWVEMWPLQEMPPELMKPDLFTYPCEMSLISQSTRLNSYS
gsp antagonist: antagonizes gsp, the McCune-Albright syndrome mutation; gsp-mutant cells, cAMP HTRF, 30 min; Potency, µM (titrated, usually from 76.9 µM), without a hit: at the top dose activity change, negative = inhibition, hits mostly inhibitors; 340,000 tested, 0.4% active; calls by dose curve; cell line not stated here;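 also: intracellular cAMP measured with PDE inhibitor Ro 20-1724 present during compound exposure; potency is read from the fitted curve at half-maximal effect; % is scaled to controls: 0 for no effect and ±100 for the full control effect; nearly all actives have a fitted effect of over 65% in size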
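Cells in G418 medium, seeded 16-24 h, 37C; buffer exchange to DPBS + 1 mM CaCl2, 0.5 mM MgCl2, 0.05% BSA; cpds in DMSO + […] (300 uM stock), 30 min 37C; HTRF cAMP detection.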
gsp ag: activates gsp, the McCune-Albright syndrome mutation. gsp mutant cells, cAMP HTRF, 30 min. Potency, µM (top dose mostly 76.9 µM), for inactives: at the highest dose activation (cAMP increase), actives largely listed as activators. 340,000 tested, 0.13% active; active = well fitted activation curve with a large enough effect; inconclusive = small, poorly fitted or top-dose-only effect, or another doubt; inactive = no such curve, though single readings can be large or run the other way; cell line not stated here;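 also: phosphodiesterase inhibitor Ro 20-1724 added with compounds to block cAMP breakdown; potency is read from the fitted curve at half-maximal effect; nearly all actives have a fitted effect of over 60% in size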
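Cells in DMEM/10% FBS with G418 were pretreated with compounds in DMSO plus […] (300 uM stock) for 30 min at 37C. cAMP was measured by HTRF (cAMP-d2 plus anti-cAMP antibody-K) after 30 min at room temperature.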
pAkt inh: inhibitors of Akt phosphorylation. Neuro2A IGF-stimulated pAkt S473 HTRF, 20 min; active compounds read low. activity change, % for hits at 50 µM. 360,000 tested, 0.32% active. AID 651550; in the data active = activity change below about -80%; inconclusive = mostly about -51% to -80%; also: % is scaled to controls: 0 for no effect and ±100 for the full control effect
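Neuro2A cells in DMEM with 0.5% FBS, overnight at 37 deg C, given compound at single 50 µM final, then IGF (6 nM final) for 20 min at 37 deg C. Lysed; phospho-Akt Ser473 by HTRF after 24 h, 665/615 ratio.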
RXFP1 agonist: agonists of human relaxin receptor RXFP1 | Q9HBX9 | HEK293T-RXFP1 cAMP TR-FRET, 30 min; response scale: percent of porcine relaxin response, buffer zero | Potency, µM (highest dose often 57.5 µM), for the others: at the top dose activation, most hits filed as activators | 370,000 tested, 0.3% active; active = well fitted activation curve with a large enough effect; inconclusive = small, poorly fitted or top-dose-only effect; also: potency is read from the fitted curve at half-maximal effect; % is scaled to controls: 0 for no effect and ±100 for the full control effect; nearly all actives have a fitted effect of over 60% in size
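HEK293T cells stably expressing RXFP1 were pretreated with the PDE4 inhibitor Ro 20174, exposed to compounds for 30 min at 37C, lysed, and cAMP was read by TR-FRET. Data normalized to buffer (basal) and 29 nM porcine relaxin (100%).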
* = called active by the depositor; i = inactive; ? = inconclusive; / = no result given; ! = not confirmed by another sample; [ ] = remark or other dose.

SMILES	RXFP1 antag	gsp antagonist	gsp ag	pAkt inh	RXFP1 agonist
Cc1ccc(-n2c(Cl)c(Cl)nc(Cl)c2=O)cc1	-103*	5%	-15%[15.4 µM]	i	-3%
CCCC(CCC)(C(=O)OCC)C(=O)OCC	-12	/	/	/	/
COc1ccc(C2/C(=C(\O)c3ccc4c(c3)OCCO4)C(=O)C(=O)N2Cc2cccnc2)cc1OC (stereo unspecified)	4	13%	24%	i	19%
N#CC(C#N)=C1C=CC=CN1/C(=C\c1ccccc1)C(=O)c1cccs1	0	-3%	-39%	i	0%
CC(C)CC(=O)NC(=S)Nc1cccc2nsnc12	-70*	?	-12%[15.4 µM]	i	5%
CCn1cc([N+](=O)[O-])c(C(=O)N2N=C(c3cccc4ccccc34)CC2c2ccccc2O)n1 (stereo unspecified)	-2	28µM*	14%	i	1%
C=CCNc1nc2c(c(=O)[nH]c(=O)n2C)n1CCCCC	2	-1%	5%	-114%*	4%
CCn1c2ccccc2c2nnc(N3CCN(c4ccc(OC)cc4)CC3)nc21	-4	/	/	/	5%
CN(c1ccccc1)S(=O)(=O)c1cccc(NC(=O)c2ccc3ncsc3c2)c1	-12	25µM*	-10%[15.4 µM]	i	0%
C=CCNC(=O)C1CCN(S(=O)(=O)c2ccccc2)CC1	3	-1%	21%	-95%*	1%
COCCn1c(N)c(NCc2ccccc2)c(=O)n(CC(=O)Nc2cc(C)ccc2C)c1=O	0	2%	-36%	-108%*	4%
c1ccc(N2CC3CCc4ccccc4C3=N2)cc1 (stereo unspecified)	5	9%	10µM*	i	19%
C=CCNC(=O)NC(=O)COC(=O)c1nc2nccc(C)n2n1	4	5%	?	i	16µM*
Cn1c(=Nc2ccc(N3CCOCC3)cc2)ccc2ccccc21	-10	-5%	-5%	i	2%
O=[N+]([O-])c1ccc(Cl)c(S(=O)(=O)Nc2ccc(-c3ccc(N4CCOCC4)nn3)cc2)c1	-19	?	2%	i	1%
CC(C)N=c1scc(-c2cccs2)n1/N=C/c1ccc(O)c(O)c1O	-63*	-14%	-25%	i	1%
COc1ccccc1NC(=O)c1cc2ccc3cccnc3c2[nH]1	-71*	/	/	/	0%
O=C1c2ccccc2NC(c2ccc(Br)s2)N1O (stereo unspecified)	-1	-2%	16µM*	i	/
COc1ccc(C(=O)Nc2ccc(-c3n[nH]c(=S)o3)cc2)cc1OC	2	-4%	20%	i	9%
CCOC(=O)c1cc(C)n(CC2CCC(C(=O)Nc3ccc(C)cc3)CC2)c1C (stereo unspecified)	5	/	/	/	-1%
CCC(NC(=O)Nc1cc(OC)ccc1OC)c1c(-n2cccc2)sc2c1CCN(CC)C2 (stereo unspecified)	1	/	/	/	1%
O=C(c1ccc2snnc2c1)N1CCSCC1	-1	8%	3%	-108%*	0%
CC(C)Cn1c(N)c(C(=O)COC(=O)c2cnc(Cl)c(Cl)c2)c(=O)n(C)c1=O	-36	35µM*	-40%	i	0%
COC(=O)CN1C(C(=O)c2ccccc2)=C(OC(=O)c2ccccc2)c2ccccc2S1(=O)=O	-15	/	/	/	23%
Nc1c(NC/C=C\COc2cc(CN3CCCCC3)ccn2)c(=O)c1=O	-13	/	/	/	/
SMILES	RXFP1 antag	gsp antagonist	gsp ag	pAkt inh	RXFP1 agonist
O=C(O)c1ccccc1-c1nc(-c2ccccc2)c(-c2ccccc2)[nH]1	-3	-13%	1%[15.4 µM]	i	6%
O=C(NCc1cccs1)c1ccc(CSc2nc3ccncc3n2Cc2ccccc2F)cc1	-12	/	/	/	2%
COc1cccc(-n2c(C)nc3c(cnn3-c3ccc(C)c(C)c3)c2=O)c1	/	/	/	/	-1%
O=C(CSc1ncn(-c2ccccc2)n1)Nc1nncs1	-2	-25%	5%	i	0%
Cc1nnc2c3ccccc3c(Cl)nn12	0	5%	25µM*	i	?
Cc1nc(Nc2ccc(Cl)c(Cl)c2)sc1C(=O)Nc1ccccc1	-20	50µM*	2%	i	5%
Cc1ccc2c(c1)c1c3n2CCN(C(=O)c2cccc(C(F)(F)F)c2)C3CCC1 (stereo unspecified)	?	/	/	/	2%
CN(C)CCCNC(=S)N(CCN(C)C)Cc1cc2cc3c(cc2[nH]c1=O)OCCO3	9	6%	-28%	i	2%
CC(C)c1ccc(Nc2ncnc3c2nc2n3CCCC2)cc1	-8	/	/	/	3%
O=C(Cc1ccccc1)NCCC1=CCCCC1	-1	9%	-23%	i	1%
CCN(CC)S(=O)(=O)c1ccc2c(c1)nc(SCn1nnc3ccccc3c1=O)n2CC	5	6%	35µM*	i	27%
CCC(c1ccccc1)c1nnc(NC(=O)c2ccco2)s1 (stereo unspecified)	0	3%	-10%	i	2%
CCCCCCCCCCCCCCCC[N+](C)(C)Cc1ccccc1	-31	/	/	/	/
Cc1ccc(CNC(=O)c2ccc(CSCc3ccccc3Cl)o2)cc1	-30	/	/	/	0%
C=C(CN(C)C)C(=O)c1cc(C)ccc1C	-109*	?	?	i	/
CCOC(=O)CNC(=S)N(Cc1ccco1)Cc1ccccc1Cl	1	40µM*	-7%	i	0%
CCC(=O)NC(c1ccc([N+](=O)[O-])cc1)c1c(O)ccc2ccccc12 (stereo unspecified)	-20	?	-67%	i	-1%
Cc1cc(N2CCCCCC2)nc2ccc(F)cc12	-7	?	4%	-92%*	/
O=C(O)c1ccccc1-c1nc2ccccc2c(=O)[nH]1	-3	16%	0%	-105%*	2%
COc1nc(C)nc2c1sc1nc3c(cc12)COC(C)(C)C3	6	4%	0%	i	4%
CCc1ccccc1N(CC)C(=O)CCc1nc(-c2ccc(C)cc2)no1	-10	?	?	-116%*	1%
CC(=O)Nc1ccc(S[C@@H](CCN2CC[C@H](O)CCC2=O)c2ccccc2)cc1	/	50µM*	6%	i	-4%
N#Cc1c(Cl)cccc1N1CCSCC1	/	/	/	i	/
O=c1oc2c3c(ccc2c2ccccc12)OCN(Cc1ccccc1Cl)C3	2	/	/	/	28µM*
CC(C)(C)C(=O)COC(=O)c1cc(-c2ccncc2)nc2ccccc12	-67*	-14%	-7%[15.4 µM]	i	4%
CCOc1cc(/C=N/NC(=O)c2ccccc2OCc2ccc(F)cc2)ccc1O	5	35µM*	?	i	-3%
O=C(N/N=C/c1ccc(O)c(Br)c1)c1cc2c(ccc3ccccc32)o1	-3	-15%	11%	i	0%
